Experimental data taken from PubChem BioAssay.
“And” between values parts separate entries of the source, which are not always exact repeats. Equal values may be shown once. The source made the active and inactive calls. Unless noted, no stated cut-off is given here; in the data, active means inhibition above about 80%; inactive means the rest.

Tests used:
[1] = LFS_MB_P medulloblastoma growth inhibition, cell-based, chromothripsis tumors, cisplatin or BGB combos (AID 1671449); settings: LFS_MB_P medulloblastoma cells;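 further: cells exposed for 96 hours; 0% = vehicle DMSO and 100% = killing by high DMSO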
[2] = HDN33 neuroblastoma growth inhibition, cell-based, chromothripsis tumors, cisplatin or BGB combos (AID 1671450); settings: HDN33 neuroblastoma cells, stronger effect = higher value;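 further: cells exposed to compound for four days; 0% = vehicle DMSO and 100% = cell killing by high DMSO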
[3] = ICB984 medulloblastoma cell growth inhibition, synergistic combos for chromothripsis tumors, cisplatin or BGB combos (AID 1671451; call rule not given here;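 further: cells exposed for 96 hours before readout; 0% = vehicle DMSO and 100% = killing by high DMSO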); settings: ICB984 medulloblastoma cells, drug combinations, stronger effect = higher value
[4] = LFS_MB_1R medulloblastoma cell growth inhibition, synergistic combos for chromothripsis tumors, cisplatin or BGB combos (AID 1671452); settings: LFS_MB_1R medulloblastoma cells, stronger effect = higher value;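 further: cells exposed for 96 hours before readout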
[5] = HTB85 osteosarcoma cell growth inhibition, synergistic combos for chromothripsis tumors, BGB or cisplatin IC20 combos (AID 1671453); settings: HTB85 osteosarcoma cells, drug combinations, stronger effect = higher value;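 further: cells exposed for 96 hours before readout; 0% = vehicle DMSO and 100% = high DMSO killing control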
[6] = CRL2098 osteosarcoma cell growth inhibition, synergistic combos for chromothripsis tumors, BGB or cisplatin IC20 combos (AID 1671454); settings: CRL2098 osteosarcoma cells, drug combinations, stronger effect = higher value;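 further: cells exposed for 96 h before readout; 0% = vehicle DMSO and 100% = killing by high DMSO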
[7] = HD-MB03 medulloblastoma cell growth inhibition, synergistic combos for chromothripsis tumors, BGB or cisplatin IC20 combos (AID 1671455; in the data active means inhibition above about 83%;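 further: 0% = vehicle DMSO and 100% = high DMSO as cytotoxic control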); settings: HD-MB03 medulloblastoma cells, stronger effect = higher value
[8] = UWB1.289 ovarian carcinoma cell growth inhibition, synergistic combos for chromothripsis tumors, BGB or cisplatin combos (AID 1671456); settings: UWB1.289 ovarian carcinoma cells, stronger effect = higher value;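 further: cells exposed to compound for four days; 0% = vehicle DMSO and 100% = killing by high DMSO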
[9] = LFS_MB_2R medulloblastoma cell growth inhibition, synergistic combos for chromothripsis tumors, cisplatin combos (AID 1671457); settings: LFS_MB_2R medulloblastoma cells, stronger effect = higher value;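 further: cells exposed to compound for four days before readout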
[10] = MDA-MB-436 breast carcinoma cell growth inhibition, synergistic combos for chromothripsis tumors, BGB or cisplatin combos (AID 1671458; call rule not given here;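 further: cells exposed for 96 hours; 0% = vehicle DMSO and 100% = killing by high DMSO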); settings: MDA-MB-436 breast carcinoma growth inhibition, drug combinations, stronger effect = higher value
[11] = UWB1.289_BRCA1 ovarian cancer growth, cell-based, BGB or cisplatin combinations (AID 1671459); settings: UWB1.289 BRCA1 ovarian carcinoma, drug combinations, stronger effect = higher value
[12] = human astrocyte viability loss, single and combined drugs, cytotoxicity control for chromothriptic childhood tumor combination screen, cell-based, BGB or cisplatin IC20 combos (AID 1671460); settings: Human astrocytes, drug combinations, stronger effect = higher value;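 further: cells exposed to compounds for 96 hours before viability readout; 0% = vehicle and 100% = killing control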
[13] = growth inhibition of BT084 medulloblastoma cells, cell-based, ICGC_MB145, cisplatin and BGB IC40 combos (AID 1671461); settings: drug combinations, stronger effect = higher value;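 further: cells exposed to drugs for 96 hours; 0% = vehicle DMSO and 100% = high DMSO full killing control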
[14] = growth inhibition of RCMB18 medulloblastoma cells, cell-based, cisplatin and BGB IC40 combos (AID 1671462); settings: stronger effect = higher value;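 further: cells exposed to compound for four days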
[15] = growth inhibition of CRL1545 osteosarcoma cells, cell-based, cisplatin and BGB IC20 combos (AID 1671464); settings: stronger effect = higher value;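 further: cells exposed to compound for 96 hours before readout; 0% = vehicle DMSO and 100% = high DMSO killing control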
[16] = at 0.5 µM, stronger effect = higher value
[17] = measured here: combination with BGB IC20, at 0.005 µM
[18] = measured here: combination with BGB IC40, at 0.005 µM
[19] = measured here: combination with BGB IC40, at 0.05 µM
[20] = measured here: combination with cisplatin, at 0.5 µM, stronger effect = higher value
[21] = measured here: combination with cisplatin, at 5 µM, stronger effect = higher value
[22] = measured here: with BGB IC20 combination, at 0.5 µM
[23] = measured here: with cisplatin IC20 combination, at 0.5 µM
[24] = measured here: 5 uM single agent, at 5 µM
[25] = measured here: combination with cisplatin, at 0.5 µM
[26] = measured here: combination with cisplatin, at 5 µM
[27] = measured here: with BGB IC20, at 0.5 µM
[28] = measured here: with BGB IC20, at 5 µM
[29] = measured here: with cisplatin IC20, at 0.5 µM
[30] = measured here: with cisplatin IC20, at 5 µM
[31] = measured here: combination with BGB at IC20, at 0.5 µM
[32] = measured here: combination with cisplatin at IC20, at 0.5 µM
[33] = measured here: combo with BGB at IC20, at 0.5 µM
[34] = measured here: combo with cisplatin at IC20, at 0.5 µM
[35] = measured here: inhibition with BGB combination, at 0.05 µM
[36] = measured here: inhibition with cisplatin combination, at 0.05 µM
[37] = measured here: BGB combination, at 0.5 µM
[38] = measured here: BGB combination, at 5 µM
[39] = measured here: cisplatin combination, at 0.5 µM
[40] = measured here: cisplatin combination, at 5 µM
[41] = BGB combination, concentration series, at 5 µM
[42] = cisplatin combination, concentration series, at 5 µM
[43] = measured here: combo with BGB IC20, at 0.5 µM
[44] = measured here: combo with cisplatin IC20, at 0.5 µM
[45] = cisplatin combination, at 0.5 µM
[46] = measured here: BGB IC40 combination 0.05 uM, at 0.05 µM
[47] = measured here: BGB IC40 combination, at 0.05 µM

Nc1nc(NC2CC2)c2ncn(C3C=CC(CO)C3)c2n1 (stereo unspecified)
inhibition [1, 16]: 18.6% (inactive) and 9.78% (inactive) | inhibition [1, 17]: -10.2% and -25.3% | inhibition [1, 18]: -2.6% and -37.7% | inhibition [1, 19]: -13.2% and -43.3% | inhibition [1, 20]: 0.791% and -12% | inhibition [1, 21]: 42.6% and 20.9% | inhibition ([2]; BGB combo, at 5 µM): 7.05% and 3.14% | inhibition ([2]; at 0.5 µM): -27.8% (inactive) and -12.2% (inactive) | inhibition ([2]; cisplatin combo, at 5 µM): 15.9% and 16.9% | inhibition [2, 22]: -24.7% and -14% | inhibition [2, 23]: -37.5% and -12% | inhibition ([2]; single agent, at 5 µM): 15.7% and 29.8% | inhibition ([3]; BGB IC20 combo, at 0.005 µM): -32.2% and 1.07% | inhibition ([3]; BGB IC40 combo, at 0.005 µM): -10% and -27% | inhibition ([3]; BGB IC40 combo, at 0.05 µM): 11.7% and 20.9% | inhibition ([3]; at 0.5 µM): -15.2% (inactive) and -19.6% (inactive) | inhibition ([3]; cisplatin combo, at 0.05 µM): 9.21% and 18% | inhibition ([3]; cisplatin combo, at 0.5 µM): -8.32% and -16.8% | inhibition ([3]; cisplatin combo, at 5 µM): -66.5% and -40.2% | inhibition [3, 24]: -33.4% and -23.1% | inhibition ([4]; at 0.5 µM): -29.4% (inactive) and -14.1% (inactive) | inhibition [4, 19]: -41.9% and -20.2% | inhibition [4, 25]: -65.7% and -24.2% | inhibition [4, 26]: 10.3% and 37.7% | inhibition ([5]; at 0.5 µM): -22.4% (inactive) and -2.82% (inactive) | inhibition [5, 27]: -29.8% and -5.83% | inhibition [5, 28]: -10.5% and 18.8% | inhibition [5, 29]: -25.7% and -8.4% | inhibition [5, 30]: 3.54% and 48.9% | inhibition ([5]; single agent, at 5 µM): 15.5% and 29.1% | inhibition ([6]; at 0.5 µM): -73.4% (inactive) and -21.7% (inactive) | inhibition [6, 31]: -122% and -23.9% | inhibition [6, 32]: -57% and -77.8% | inhibition ([7]; at 0.5 µM): -12.2% (inactive) and -6.69% (inactive) | inhibition [7, 33]: -5.41% and -19.4% | inhibition [7, 34]: -23.6% and 5.04% | inhibition ([8]; at 0.5 µM): -7.07% (inactive) and -1.31% (inactive) | inhibition [8, 35]: -16.1% and -7.54% | inhibition [8, 36]: -20.7% and -16.3% | inhibition ([9]; at 0.5 µM): -0.03% (inactive) and -16.7% (inactive) | inhibition [9, 25]: 2.24% and -15.7% | inhibition [9, 26]: -15.7% and 24.3% | inhibition ([10]; at 0.5 µM): 0.7% (inactive) and -5.22% (inactive) | inhibition [10, 37]: 5.51% and -4.19% | inhibition [10, 38]: 23.6% and 15.9% | inhibition [10, 39]: -6.39% and -11.5% | inhibition [10, 40]: 25.3% and 12.2% | inhibition [11, 41]: 21.9% and 44.1% | inhibition ([11]; at 0.5 µM): -6.63% (inactive) and -4.62% (inactive) | inhibition [11, 42]: 36% and 67.6% | inhibition ([12]; at 0.5 µM): -19.5% (inactive) and 11.5% (inactive) | inhibition [12, 43]: -10.8% and 10% | inhibition [12, 44]: -38.1% and 8.23% | inhibition ([13]; at 0.5 µM): -4.33% (inactive) and -11.9% (inactive) | inhibition [13, 45]: 6.28% and -30.6% | inhibition ([13]; cisplatin combination, at 5 µM): 27.2% and 36.5% | inhibition [13, 46]: 4.8% and -24.4% | inhibition ([13]; single agent, at 5 µM): 29.7% and 30.5% | inhibition ([14]; at 0.5 µM): -22.8% (inactive) and -12.3% (inactive) | inhibition ([14]; cisplatin combo, at 5 µM): 15.1% and 15.7% | inhibition [14, 47]: -23.6% | inhibition [14, 25]: -50.2% and -0.496% | inhibition ([14]; single agent, at 5 µM): 16.3% and 21.5% | inhibition ([15]; at 0.5 µM): -22.4% (inactive) and -10.8% (inactive) | inhibition [15, 22]: -35.1% and -4.57% | inhibition [15, 23]: -18.6% and -15.8% | inhibition ([15]; single agent, at 0.05 µM): -49.6% and -25.5% | inhibition ([15]; single agent, at 5 µM): -7.83% and 23.5%

CC(C)C(=O)SCCCCCCC(=O)Nc1nc(-c2ccccc2)cs1
inhibition [1, 16]: -25.8% (inactive) | inhibition [1, 17]: -14.6% | inhibition [1, 18]: -57.5% | inhibition [1, 19]: -33.9% | inhibition [1, 20]: -38.9% | inhibition [1, 21]: 85.2% | inhibition ([2]; BGB combo, at 5 µM): 48.9% | inhibition ([2]; at 0.5 µM): 6.91% (inactive) | inhibition ([2]; cisplatin combo, at 5 µM): 45.1% | inhibition [2, 22]: 1.56% | inhibition [2, 23]: 14.6% | inhibition ([2]; single agent, at 5 µM): 57.6% | inhibition ([3]; BGB IC20 combo, at 0.005 µM): 16.1% | inhibition ([3]; BGB IC40 combo, at 0.005 µM): -25.2% | inhibition ([3]; BGB IC40 combo, at 0.05 µM): 31.3% | inhibition ([3]; at 0.5 µM): -31.1% (inactive) | inhibition ([3]; cisplatin combo, at 0.05 µM): 28% | inhibition ([3]; cisplatin combo, at 0.5 µM): -33.4% | inhibition ([3]; cisplatin combo, at 5 µM): -7.7% | inhibition [3, 24]: 4.47% | inhibition ([4]; at 0.5 µM): -22% (inactive) | inhibition [4, 19]: -72.1% | inhibition [4, 25]: -44.8% | inhibition [4, 26]: 68.5% | inhibition ([5]; at 0.5 µM): -4.36% (inactive) | inhibition [5, 27]: 2.11% | inhibition [5, 28]: 19% | inhibition [5, 29]: -21.4% | inhibition [5, 30]: 38.3% | inhibition ([5]; single agent, at 5 µM): 22.2% | inhibition ([6]; at 0.5 µM): -30.2% (inactive) | inhibition [6, 31]: -44.3% | inhibition [6, 32]: -19.3% | inhibition ([7]; at 0.5 µM): 4.11% (inactive) | inhibition [7, 33]: 5.74% | inhibition [7, 34]: 11.7% | inhibition ([8]; at 0.5 µM): 5.55% (inactive) | inhibition [8, 35]: -30.6% | inhibition [8, 36]: -3.57% | inhibition ([9]; at 0.5 µM): -13.4% (inactive) | inhibition [9, 25]: -25.2% | inhibition [9, 26]: 54.7% | inhibition ([10]; at 0.5 µM): -7.93% (inactive) | inhibition [10, 37]: -9.46% | inhibition [10, 38]: 10.2% | inhibition [10, 39]: -23.5% | inhibition [10, 40]: 18.2% | inhibition [11, 41]: 37.8% | inhibition ([11]; at 0.5 µM): 9.48% (inactive) | inhibition [11, 42]: 66.2% | inhibition ([12]; at 0.5 µM): 31.1% (inactive) | inhibition [12, 43]: 34.6% | inhibition [12, 44]: 18.5% | inhibition ([13]; at 0.5 µM): -9.26% (inactive) | inhibition [13, 45]: -8.48% | inhibition ([13]; cisplatin combination, at 5 µM): 42.4% | inhibition [13, 46]: -39.7% | inhibition ([13]; single agent, at 5 µM): 71.8% | inhibition ([14]; at 0.5 µM): -9.74% (inactive) | inhibition ([14]; cisplatin combo, at 5 µM): 41% | inhibition [14, 47]: 12.2% | inhibition [14, 25]: -9.58% | inhibition ([14]; single agent, at 5 µM): 36.3% | inhibition ([15]; at 0.5 µM): 33.1% (inactive) | inhibition [15, 22]: 24.9% | inhibition [15, 23]: 36.2% | inhibition ([15]; single agent, at 0.05 µM): 0.931% | inhibition ([15]; single agent, at 5 µM): 46.6%
